From PubChem BioAssay (Tox21) come the findings set out here.

“And” between values parts separate entries of the source, which are not always exact repeats. Equal values may be shown once. Records with an inconclusive call do not appear. Where a call stands in place of a potency, no number is given. Unmarked numbers belong to inactive results. The source made the active and inactive calls. Calls follow the shape of the dose curve; as a rule, active = well fitted cell-killing curve with a large enough effect in the repeat runs; inconclusive = weak or mixed curves, or effect the other way; inactive = flat fitted curve, though single readings scatter. Residues, ends and D or L forms follow the SMILES beside them.
Potency is read from the fitted curve at half-maximal effect.

The experiment can be described thus: qHTS RealTime-Glo MT Cell Viability Assay in HEK293 cells - 0 hour (AID 1224880). Also: nearly all actives have a fitted effect of over 45% in size. As to activity change, negative = cytotoxicity: top concentration of the series differs between compounds. The settings on record: RealTime-Glo luminescence; series mostly up to 76.8 µM; activity change, negative = cytotoxicity: at the top concentration. An excerpt: U.S. Tox21 Program National Center for Advancing Translational Sciences [NCATS] NIH Chemical Genomics Center [NCGC] U.S. Environmental Protection Agency [EPA] National Institutes of Environmental Health Sciences [NIEHS] National Toxicology Program [NTP] U.S. Food and Drug Administration [FDA] Tox21 Assay Overview: Measure of cell viability is critical in the cell-base assay. Analysis of cell viability is necessary for the characterization of cell responses to cytotoxic drugs and environmental stress. A RealTime-Glo MT Cell Viability Assay to monitor cell viability in real time of continues cell culture during 40 hours of compound treatment was used to screen Tox21 10K library compounds in Hek293 cells. The RealTime-Glo MT Cell Viability Assay is a nonlytic, homogeneous, bioluminescent method to measure cell viability in real time using a simple, plate-based method. The assay involves adding NanoLuc luciferase and a cell-permeant prosubstrate to cells in culture. Viable cells reduce the proprietary prosubstrate to generate a substrate for NanoLuc luciferase. This substrate diffuses from cells into the surrounding culture medium, where it is rapidly used by the NanoLuc Enzyme to produce a luminescent signal. The signal correlates with the number of viable cells, making the assay well suited for cytotoxicity studies.
Tox21 Assay Protocol Summary: The mixture of Hek293 cell suspension and reagents were dispensed at 600cells/6 ul/well in 1536-well tissue culture treated black solid bottom plates using a Multidrop dispenser. After the assay plates were incubated at a 37 C/5% CO2 incubator for 5 hours, 23 nL of compounds dissolved in DMSO, positive and negative controls was transferred to the assay plate by a pintool work station. The plates were incubated at 37 C for 40 hours. The luminescence intensity were measured at 0h, 8h, 16h, 24h, 32h and 40h time points using ViewLux plate reader during compound treatment.
Turning to `CCCCC(CC)COC(=O)/C=C/c1ccc(OC)cc1` (stereo not given), the Potency result was “inactive”.

In the case of `NC(=O)NC1NC(=O)NC1=O` (stereo not given), the Potency entry is “inactive”.

As to `CCCNC(=O)NS(=O)(=O)c1ccc(Cl)cc1`, the Potency result is “inactive”.

For `CCCC(CCC)C(=O)O`, the Potency entry is “inactive”.

In the case of `Cc1ccc(O)cc1`, the Potency entry was “inactive”.

With `Nc1ccc(S(=O)(=O)c2ccc(N)cc2)cc1`, the Potency result was “inactive”.

Regarding `C1N2CN3CN1CN(C2)C3`, the Potency entry was “inactive”.

With `O=C(O)c1cc(N=Nc2ccc(S(=O)(=O)Nc3ccccn3)cc2)ccc1O`, the Potency is 12.3 µM (active) and 19.5 µM (active) and 16.9 µM (active).

For `CCCC(O)C(CC)CO` (stereo not given), the Potency result was “inactive”.

In the case of `NC(N)=NC(=O)c1nc(Cl)c(N)nc1N`, the Potency entry is “inactive”.

Regarding `Nc1ccc(O)c(C(=O)O)c1`, the Potency result is “inactive”.

For the compound `c1ccc2[nH]ccc2c1`, the Potency entry was “inactive”.

Take `NC(=O)c1cnccn1`: the Potency result is “inactive”.

As to `O=C(O)CCC(=O)O`, the Potency entry was “inactive”.

In the case of `CCCCCCCCCCCCCCCC(=O)O`, the Potency result was “inactive”.

As for `OC(Cn1cncn1)(Cn1cncn1)c1ccc(F)cc1F`, the Potency result is “inactive”.

For the compound `Cc1cc(=O)[nH]c(=S)[nH]1`, the Potency entry is “inactive”.

As for `O=S(=O)(O)NC1CCCCC1`, the Potency entry was “inactive”.

`O=C(O)c1cccnc1`: the Potency result is “inactive”.

Consider `CC(=O)OCC(COC(C)=O)OC(C)=O`, for which the Potency result was “inactive”.

As to `O=NO`, the Potency entry is “inactive”.

`COc1c2occc2cc2ccc(=O)oc12`: the Potency entry was “inactive”.

Consider `COc1ccc2[nH]cc(CCNC(C)=O)c2c1`, for which the Potency entry was “inactive”.

For the compound `N=C(N)c1ccc(OCCCCCOc2ccc(C(=N)N)cc2)cc1`, the Potency entry is “inactive”.

With `O=C(O)c1[nH]n(-c2ccc(S(=O)(=O)O)cc2)c(=O)c1N=Nc1ccc(S(=O)(=O)O)cc1`, the Potency result is “inactive”.

For the compound `OCCc1ccccc1`, the Potency result was “inactive”.

As to `CCCCC1C(=O)N(c2ccccc2)N(c2ccccc2)C1=O`, the “activity change, negative = cytotoxicity” value is -29.8%.

With `NNC(=O)c1ccncc1`, the Potency entry is “inactive”.

With `CC(C)(Oc1ccc(C2CC2(Cl)Cl)cc1)C(=O)O` (stereo not given), the Potency result was “inactive”.

Consider `CC1(C)[C@@H]2CC[C@@]1(C)C(=O)C2`, for which the Potency entry is “inactive”.

As for `O=C(c1ccccc1)C(O)c1ccccc1` (stereo not given), the Potency result is “inactive”.

Turning to `Cc1ccccc1C(OCCN(C)C)c1ccccc1` (stereo not given), the Potency result was “inactive”.

On to `CCOc1ccc(NC(=O)CC(C)O)cc1` (stereo not given), for which the Potency result was “inactive”.

As for `Oc1ccc(/C=C/c2cc(O)cc(O)c2)cc1`, the Potency entry was “inactive”.

For `COC(=O)[C@H](Cc1ccccc1)NC(=O)[C@@H](N)CC(=O)O` (H-Asp-Phe-OMe), the Potency result was “inactive”.

For `CC(C)[C@@H]1CC[C@@H](C)C[C@H]1O`, the Potency result was “inactive”.

With `O=C(O)C(=O)O`, the Potency entry was “inactive”.

In the case of `O=c1cc[nH]c(=S)[nH]1`, the Potency result was “inactive”.

Take `C[C@]12C=CC(=O)C=C1CC[C@@H]1[C@@H]2[C@@H](O)C[C@@]2(C)[C@H]1CC[C@]2(O)C(=O)CO`: the Potency result was “inactive”.

`O=C(O)/C=C\C(=O)O`: the Potency result is “inactive”.
